Assay outcomes as filed in PubChem.
The list is not random: actives were taken first. Their share in the collection is about 19%.
HT1080NT lethal: kills 2HG-producing HT-1080-NT fibrosarcoma cells; HT-1080-NT fibrosarcoma viability, CellTiter-Glo ATP luminescence, 48 h; Potency, µM (series often up to 46.1 µM), for the others: top-dose activity, negative = less viability, usual class: cytotoxic; hit rate 1.6% among 360,000; AID 686970;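 further: NT is the 2HG producing partner of a matched IDH1 knockdown line; potency means the concentration at half of the fitted maximal effect; 0% = DMSO-treated cells and -100% = media-only wells without cells; nearly all actives have a fitted effect of over 55% in size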
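HT-1080-NT fibrosarcoma cells (2HG-overproducing), 750 cells/well in RPMI with 5% FBS, dosed after 2 h and incubated 48 h at 37C. CellTiter-Glo luminescence normalized to DMSO and no-cell wells; concentration-response curves fitted and classed.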
DT40 TDP1 CPT: growth inhibition of DT40 Tdp1-/-;hTDP1 cells with camptothecin (screen for TDP1 inhibitors); Potency, µM (titrated, usually from 46.2 µM), for inactives: top-dose activity change, negative = growth inhibition, most hits filed as inhibitors; hit rate 12% among 420,000; chicken DT40 Tdp1-/-;hTDP1 cells + 20 nM CPT, ATP luminescence, 48 h; AID 686979; further: potency means the concentration at half of the fitted maximal effect; nearly all actives have a fitted effect of over 55% in size
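Cell growth measured by CellTiter-Glo luminescence after a minimum 48 h, 37 C compound exposure with 20 nM CPT in Tdp1-knockout DT40 cells stably expressing hTDP1, seeded 400/well; qHTS titration format.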
IL-1B inflam inh: inhibitors of inflammasome signaling (IL-1 beta secretion); THP-1 LPS/ATP IL-1B secretion, AlphaLISA, 16 h; hits give low values; AID 743279; activity change, % at 57.5 µM; hit rate 4.7% among 360,000; in the data active means activity change below about -50%; inconclusive means mostly about -30% to -49%
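Secreted IL-1B measured by AlphaLISA bead assay after 16 h compound exposure of THP-1 cells; compounds (final up to 57.5 uM) added 1 h before LPS (250 ng/mL) and ATP (1.25 mM) stimulation; lower signal means less secretion.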
HT1080 IDH1KD tx: toxicity to HT-1080 IDH1 knockdown cells (counter line) | HT-1080 IDH1 knockdown viability, ATP luminescence, 48 h | Potency, µM (top dose mostly 46.1 µM), for the others: top-dose activity, negative = toxicity, actives largely listed as cytotoxic | hit rate 2% among 360,000;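 further: potency means the concentration at half of the fitted maximal effect; 0% = DMSO wells and -100% = cell-free medium wells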
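IDH1KD HT-1080 cells, 750/well, RPMI + 5% FBS; compound pinned after 2 h settling; 48 h, 37 °C; CellTiter-Glo luminescence; % activity normalised to DMSO and no-cell wells; curves fitted, classed by r2 and efficacy.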
DT40 TDP1 no CPT: qHTS for Inhibitors of human tyrosyl-DNA phosphodiesterase 1 (TDP1): qHTS in cells in absence of CPT. hit rate 15% among 420,000. Potency, µM (series often up to 46.2 µM), for inactives: top-dose activity change, negative = growth inhibition, actives largely listed as inhibitors. DT40 Tdp1-/- hTDP1 cells, no CPT, ATP luminescence, 48 h; further: potency means the concentration at half of the fitted maximal effect; nearly all actives have a fitted effect of over 55% in size
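Luminescent ATP content (CellTiter-Glo) served as the growth readout. Knockout chicken DT40 cells expressing human TDP1 were exposed to compounds without camptothecin for a minimum 48 hr at 37 °C.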
Starred values were filed as active, the others as inactive; ? = inconclusive; . = no result shown; ! = a repeat was not active. Unless noted, the call rests on the fitted dose curve; in most records, active means well fitted curve in the direction sought with a large enough effect; inconclusive means small, poorly fitted or top-dose-only effect, or another doubt; inactive means no such curve, though single readings can be large; an effect the other way counts as inactive or inconclusive. Unless noted, on the % scale 0 is the no-effect control and ±100 the full control effect.

SMILES | HT1080NT lethal | DT40 TDP1 CPT | IL-1B inflam inh | HT1080 IDH1KD tx | DT40 TDP1 no CPT
CCOC(=O)c1ccc(NC(=O)c2nc[nH]c2C(=O)N(C)Cc2ccccc2)cc1 | -22% | ? | -5 | -22% | ?
O=C1C=C(c2ccc3c(c2)OCO3)C[C@@H](c2ccc(Cl)cc2)C1 | -6% | -12% | 36 | 10% | -12%
CC(=O)N1c2ccc(S(=O)(=O)NCCC(=O)Nc3ccc(C)c(F)c3)cc2CC1C (configuration not stated) | 1% | ? | 55 | -5% | 21µM*
COc1cc(OC)cc(-c2c(-c3cccs3)c3cc(-c4cnc(N)nc4)ccc3n2C)c1 | ? | 23µM* | -4 | ? | ?
Cc1ccc(CSc2nnc(-c3cccc(S(=O)(=O)N4CCOCC4)c3)n2CC(C)C)cc1 | -5% | 13µM* | ? | -17% | 8.2µM*
Cc1onc(-c2ccccc2)c1C(=O)OCC(=O)c1ccc(F)cc1 | 3% | ? | 7 | 0% | 23µM*
CCc1ccc(O)c(N=Cc2cccc(C)c2O)c1 | ? | 21µM* | 22 | ? | 21µM*
Fc1ccc(SCCc2ccncc2)cc1 | 15% | ? | 1 | 10% | 18µM*!
Cc1ccc(CN2CCC(C3(c4ccccn4)NC(=O)N(CC4CCCO4)C3=O)CC2)cc1C (configuration not stated) | . | 9% | . | . | -17%
CCC(CO)Oc1cc(NCc2cccc(O)c2)c2ncn(C(C)C)c2c1 (configuration not stated) | 16% | 23µM* | 37 | 16% | ?
CCOC(=O)C1(CCc2ccccc2)CCN(Cc2cc(OC)c(OC)cc2OC)CC1 | ? | 21µM* | -54* | -1% | 21µM*
Cc1ccc2c(c1)c1c(n2CC(O)Cn2nc(C)c(Br)c2C)CCCC1 (configuration not stated) | ? | ? | -21 | ? | 16µM*
C[C@H](CO)N1C[C@H](C)[C@H](CN(C)S(=O)(=O)c2ccc(F)cc2)OCc2cnnn2CCCC1=O | 4% | 15% | -9 | 3% | -39%
O=C(CSc1nnc(-c2ccc(O)cc2)n1Cc1ccco1)c1cccs1 | 5% | ? | -3 | -11% | ?
COc1cc(C(c2nnnn2C2CCCC2)N2CCN(C(=O)c3ccco3)CC2)cc(OC)c1OC (configuration not stated) | 3% | 3% | -2 | 3% | -16%
COc1cc(C(=O)NC2CCN(Cc3ccccc3)CC2)cc(Cl)c1OC | -16% | ? | -14 | -12% | ?
Cc1ccc2c(CC(=O)NNC(=O)c3ccncc3)coc2c1 | -3% | 10% | -1 | 0% | -11%
COCCNC(=O)c1cc2c(-c3ccccc3F)nn(C)c2s1 | -7% | -25% | -54* | -16% | -23%
COc1cc2nc(NC3CCN(C)CC3)nc(NC3CCN(C)CC3)c2cc1OC | 3% | ? | . | 6% | ?
COc1ccccc1NC(=O)Nc1cc(F)ccc1F | 12% | -1% | -26 | 5% | 13%
CCc1ccc(CN(Cc2ccco2)C(=O)c2cc(-c3ccc(Cl)cc3)on2)cc1 | . | ? | . | . | 15µM*
O=C(Nc1nc(-c2cccnc2)cs1)c1ccccc1[N+](=O)[O-] | 1% | 3% | 17 | 14% | 0%
